# ELG1 DNA repair: blocks ELG1-dependent DNA repair in HEK293T cells | HEK293T ELG1-luciferase reporter, luminescence, 16 h; DNA damage induced by 5-fluorouridine | Potency, µM (highest dose often 46.1 µM), for the others: at the highest dose activity change, negative = inhibition, hits mostly inhibitors | 330,000 compounds, 2.3% hits | AID 504467; also: % is scaled to controls: 0 for no effect and ±100 for the full control effect; nearly all actives have a fitted effect of over 55% in size
#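 Overnight (16 hr) co-exposure of 2,000 cells/well to 5-fluorouridine and compound at 37 °C preceded detection. Luciferase was quantified via ONE-Glo luminescence; loss of signal denotes inhibition.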
# RORgamma inh: blocks mouse ROR gamma transcriptional activity. P51450. Drosophila S2 Gal4-RORgamma UAS-luciferase reporter, 20 h. Potency, µM (highest dose often 53.6 µM), for inactives: at the highest dose activity change, negative = inhibition, most hits filed as inhibitors. 310,000 compounds, 5.4% hits. AID 2551; also: % is scaled to controls: 0 for no effect and ±100 for the full control effect; nearly all actives have a fitted effect of over 60% in size
# Target sequence (P51450 whole entry, looked up, the tested form may be a part): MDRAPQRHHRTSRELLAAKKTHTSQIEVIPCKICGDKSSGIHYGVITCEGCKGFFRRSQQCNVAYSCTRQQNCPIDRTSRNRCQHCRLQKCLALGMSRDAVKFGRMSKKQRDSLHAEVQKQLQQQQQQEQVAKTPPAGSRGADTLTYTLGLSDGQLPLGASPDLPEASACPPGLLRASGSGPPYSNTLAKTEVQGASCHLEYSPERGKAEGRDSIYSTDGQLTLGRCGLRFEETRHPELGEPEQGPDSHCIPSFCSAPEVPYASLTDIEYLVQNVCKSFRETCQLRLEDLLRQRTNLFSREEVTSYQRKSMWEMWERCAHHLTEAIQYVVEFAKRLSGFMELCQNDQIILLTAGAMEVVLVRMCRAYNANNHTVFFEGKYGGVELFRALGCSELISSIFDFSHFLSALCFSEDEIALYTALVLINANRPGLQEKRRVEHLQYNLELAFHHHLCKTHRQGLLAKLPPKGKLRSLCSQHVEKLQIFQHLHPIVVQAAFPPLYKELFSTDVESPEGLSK
#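 Stably transfected Drosophila Schneider cells are the test system, with ROR gamma fused to Gal4 and luciferase under UAS control; luminescence is read after 20 hr of 700 uM copper sulfate induction at ambient temperature.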
# SW480 rerep: inducers of DNA re-replication in SW480 colon cancer cells | 340,000 compounds, 1.8% hits | Potency, µM (highest dose often 46.1 µM), without a hit: top-dose re-replication activation, actives largely listed as activators | SW480 DNA re-replication, Hoechst DNA content imaging, 48 h; also: % of control where 0% means no effect; nearly all actives have a fitted effect of over 55% in size
#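 Readout is total intensity of Hoechst-stained nuclei, excited at 405 nm and collected at 500-530 nm. Compound treatment lasted 48 hr at 37 C in 5% CO2 before staining.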
# VP16 counter: inhibits Gal4-VP16 luciferase reporter, ROR gamma counter-screen; Drosophila S2 Gal4-VP16 UAS-luciferase, luminescence, 20 h; Potency, µM (highest dose often 53.6 µM), for inactives: top-dose activity, negative = inhibition, usual class: inhibitors; 310,000 compounds, 3.5% hits; AID 2546;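 also: Gal4-VP16 expression switched on by copper sulfate through the metallothionein promoter; % is scaled to controls: 0 for no effect and ±100 for the full control effect; nearly all actives have a fitted effect of over 50% in size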
# MCF10A rereplic: inducers of DNA re-replication in MCF 10A breast cells | Potency, µM (titrated, usually from 46.1 µM), without a hit: at the top dose activity, positive = re-replication, usual class: activators | AID 624296 | MCF 10A DNA re-replication, Hoechst nuclear intensity, 48 h | 350,000 compounds, 2.9% hits; also: % of control where 0% means no effect; nearly all actives have a fitted effect of over 50% in size
# * hit, by the source's call; u = inconclusive; x = not tested or not shown; ! = not confirmed by another sample; [ ] = another dose, or the depositor's remark. In the library only some 10% were active in any assay of this set; here they are far more common. Calls follow the shape of the dose curve; as a rule, active = well fitted curve in the direction sought with a large enough effect; inconclusive = small, poorly fitted or top-dose-only effect, or another doubt; inactive = no such curve, though single readings can be large; an effect the other way counts as inactive or inconclusive. Potency is read from the fitted curve at half-maximal effect.
SMILES,ELG1 DNA repair,RORgamma inh,SW480 rerep,VP16 counter,MCF10A rereplic
COc1ccc(S(=O)(=O)N2CCCCC2)cc1C(=O)N1CCCC1,11%,3%,1%,5%,1%
CCCn1c(=O)c(C#N)cn(C2CC2)c1=O,11%,16%,-6%,1%,1%
O=S(=O)(N/N=C\c1ccc(-c2ccccc2Cl)o1)c1ccccc1,0%,u,u,u,u
C=CCn1c(=O)c2ccccc2n2c(SCC(=O)Nc3sc(C(=O)N(CC)CC)c(C)c3C(=O)OCC)nnc12,21µM*,-1%,u,u,5%
CCN(C(=O)CSc1nnc(-c2ccc3c(c2)OCO3)o1)C1CCS(=O)(=O)C1 (stereo unspecified),11%,x,-4%,x,-4%
CCc1[nH]nc2c1C(c1ccc(Br)s1)C(C#N)=C(N)O2 (stereo unspecified),1%,11µM*,u,u,u
CNC(=S)Nc1cc(Cl)ccc1Oc1ccccc1,-9%,14µM*,-3%,u,8%
CN(C)Cc1c(O)ccc2cc(-c3nc4ccccc4n3C)c(=O)oc12,u,13%,3.7µM*,0%,5.8µM*
Cn1cc(-c2ccno2)c(C(=O)O)n1,6%,10%,2%,-1%,-4%
CCn1cc(C(=O)Nc2ccccc2C(=O)OC)c(=O)c2ccc(C)nc21,u,-16%,x,-22%,x
Cc1cc(C)nc(NC(=O)c2ccc(COc3ccccc3Cl)cc2)c1,0%,8%,13%,0%,3.7µM*
Nc1cc2c(cc1Br)-c1ccc(F)cc1C2O (stereo unspecified),x,x,0%,x,5%
COc1cc(OC)cc(C(=O)Nc2ccc(N3CCN(C(=O)c4cccs4)CC3)cc2)c1,15µM*,25%,u,3%,18µM*
CCOCCCNC(=O)c1cc(=O)n(Cc2cccc(C)c2)c2ccccc12,16µM*,15%,u,5%,u
CCC(=O)N1CCN(c2ccc(NC(=O)COc3ccccc3Cl)cc2)CC1,18µM*,19%,-7%,1%,1%
CN1CCN(C(=S)Nc2ccc(S(N)(=O)=O)cc2)CC1,2%,-12%,-36%,-1%,-3%
COc1cccc(/C=N/NC(=O)CCn2nnc3ccccc32)c1,5%,u,6%,-3%,-5%
CN(CC(=O)Nc1ccc(C(N)=O)cc1)CC(=O)Nc1ccccc1Cl,1%,15%,-11%,-6%,11%
O=C(Nc1cccc(C(F)(F)F)c1)c1cc(-c2ccco2)on1,1%,0%,-8%,-3%,3%
C=C(c1ccc2nc(NC(=O)OC)[nH]c2c1)c1cccs1,x,x,0.73µM*,x,0.58µM*
CC1Cn2c(nnc2-c2ccc(F)cc2)S1 (stereo unspecified),8%,7%,-9%,-5%,12%
COc1cc(OC)cc(C(=O)N[C@H](C(=O)Nc2nc3ccc(S(C)(=O)=O)cc3s2)C(C)C)c1,u,15%,-9%,4%,0%
O=S(=O)(c1ccc(N2CC=C(c3ccccc3)CC2)nc1)N1CCCC1,u,-4%,u,2%,23µM*
CCC1(C)Cc2ccccc2C(=O)N1 (stereo unspecified),4%,0%,-4%,1%,1%
CC(=O)N1CCN(c2c(F)c(F)c(C(F)(F)F)c(F)c2F)CC1,3%,25%,-2%,-12%,2%
SMILES,ELG1 DNA repair,RORgamma inh,SW480 rerep,VP16 counter,MCF10A rereplic
CN(C)c1ccc(-c2nc3ccccc3n2C)cc1,u,4µM*,u,u,-16%
COc1ccc(-c2nc(NC(=O)Cn3cnnn3)sc2C)cc1,6%,u,3%,0%,2.1µM*
O=C1CCN(C(=O)c2cccs2)c2ccccc21,u,-12%,-2%,3%,-39%
CN(C)c1ccc(N2CC(C)(C)C2=O)cc1,u,-19%,-1%,u,3%
CC(NC(=O)CN1C(=O)NC2(CCCCC2)C1=O)c1ccc(S(N)(=O)=O)cc1 (stereo unspecified),x,x,6.5µM*,x,u
CCOc1ccc(C(=O)N/N=C/c2cccc3cccnc23)cc1,u,0.71µM*,u,2µM*,u
CCCCN1C(=O)c2ccc(C(=O)NC3(C)CCS(=O)(=O)C3)cc2C1=O (stereo unspecified),u,x,-2%,x,9%
COc1ccc2c(c1)Sc1ccccc1N2,u,6.3µM*,-1%,6.3µM*,u
COc1ccc(OC)c(NC(=O)c2ccccc2OC(C)=O)c1,x,x,-35%,x,u
Cc1nc2cc(NC(=O)NCc3ccco3)ccc2n1C,u,-4%,-4%,-8%,-7%
Cc1ccc(C(=O)OCC(=O)NNC(=O)c2ccc([N+](=O)[O-])cc2)o1,0%,x,1%,x,-1%
Cc1ccsc1-c1nc(CN2CCCC2c2ccc(F)cc2)c(C)o1 (stereo unspecified),2%,10µM*,4%,-5%,0%
CC(=O)Nc1ccc(-c2csc(NC(=O)CCCc3cccs3)n2)cc1,18µM*,u,0%,-2%,u
CCOC(=O)c1ccccc1NC(=O)c1cn(CC)c2nc(C)ccc2c1=O,u,11µM*,-10%,u,0%
Oc1ccc(Cl)cc1-c1cc(-c2ccccc2Cl)[nH]n1,-16%,4.5µM*,u,10µM*,-180%[0.0737 µM]
CC(=O)OC1CC[C@]2(C)C(CC(OC(C)=O)[C@@]3(C)C4=CC(=O)OC(c5ccoc5)[C@]4(C)CCC23)C1(C)C (stereo partly specified),x,13µM*,x,-1%,x
O=C(c1cc(-c2ccncc2)nc2ccccc12)N1CCN(c2ncccn2)CC1,23µM*,x,16%,x,8%
Cc1cccc(C)c1NC(=O)c1c(-c2ccccc2)noc1C,-2%,10µM*,-17%,10%,-9%
CC1(C)CC(NC(=O)c2cc(S(=O)(=O)N3CCOCC3)ccc2Cl)CC(C)(C)N1,21%,x,-8%,x,1%
C=CCn1ccc(=O)nc1SC,x,x,-9%,x,34%
